An excerpt weighted towards active compounds, which were near 2.9% of everything screened.
A549 tox = kills or reduces viability of A549 cells in Nrf2 counter-screen; A549 ARE-Fluc cells, CellTiter-Fluor viability, 18-24 h; Potency, µM (titrated, usually from 46 µM), hits mostly inhibitors; actives 0.16% (n = 390,000)
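Cytotoxicity counterscreen: CellTiter-Fluor fluorescence was measured in A549 ARE_Fluc cells after 18-24 h of compound exposure in a concentration series. The subsequent BugLite luminescent read reports ARE-luciferase activity.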
ATXN viability = reduces viability in counter-screen for ATXN expression inhibitors; actives 0.49% (n = 400,000); Potency, µM (highest dose often 56.7 µM), most hits filed as cytotoxic; S2 cells (HEK-293 line with an ATXN2-luciferase reporter) viability, CellTiter-Fluor protease fluorescence, 24 h; further: nearly all actives have a fitted effect of over 40% in size
ATXN2 expr inh = reduces ATXN2 reporter expression in HEK-293 cells | Potency, µM (highest dose often 57 µM), most hits filed as inhibitors | HEK-293 ATXN2-luciferase reporter, luminescence, 24 h | actives 0.72% (n = 360,000); further: nearly all actives have a fitted effect of over 55% in size
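ATXN2-luciferase reporter cells (luciferase flanked by upstream and downstream ATXN2 gene portions) were treated 24 h at 37 °C with compounds at up to 57 uM. SteadyGlo luminescence gave expression; GF-AFC fluorescence gave viability.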
Nrf2 activator = activates Nrf2 signaling; AREc32 ARE-luciferase reporter (MCF7-derived line), luminescence, 24 h; actives 0.31% (n = 410,000); Potency, µM (titrated, usually from 46.1 µM), actives largely listed as activators; further: nearly all actives have a fitted effect of over 65% in size
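Nrf2 activation is followed as ARE-luciferase induction in the AREc32 line after one day of compound treatment; luminescence is read with Steady-Glo.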
Nrf2 block = blocks Nrf2 signaling; A549 ARE-Fluc reporter, luciferase luminescence, 18-24 h; Potency, µM (top dose mostly 46 µM), actives largely listed as inhibitors; actives 2.1% (n = 360,000); AID 504444; further: nearly all actives have a fitted effect of over 60% in size
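Concentration-response testing used A549 ARE_Fluc cells at 5000 cells/well. Following an 18-24 h compound incubation, viability was read by fluorescence (Ex 405/Em 525) and luciferase output by luminescence.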
Numbers stand for hits; i = inactive; ? = inconclusive; nt = no result shown; [ ] = remark or other dose. The call rests on the fitted dose curve; in most records, active means well fitted curve in the direction sought with a large enough effect; inconclusive means small, poorly fitted or top-dose-only effect, or another doubt; inactive means no such curve, though single readings can be large; an effect the other way counts as inactive or inconclusive.

SMILES	A549 tox	ATXN viability	ATXN2 expr inh	Nrf2 activator	Nrf2 block
O=C(Nc1cc(C(F)(F)F)ccc1Cl)c1cnn(-c2ccccc2)c1-n1cccc1	i	nt	nt	i	?
COc1ccccc1C(=O)N1CCOc2ccc(C(C)(O)CCn3cccn3)cc2C1 (configuration not stated)	nt	i	nt	nt	nt
OCCCNCc1cc2cc3c(cc2nc1N1CCN(c2cccc(Cl)c2)CC1)OCO3	nt	i	nt	nt	nt
CC(C)CCNC(=O)Nc1ccc2c(c1)N(C)C(=O)c1ccccc1S2	i	35.5µM	?	i	i
O=C(C1=C[C@@H](c2csc3ccccc23)C[C@@H](OCc2ccc(CO)cc2)O1)N1CCN(Cc2ccccc2)CC1	i	?	?	i	16.4µM
O=C(NCCc1csc2nc(-c3ccccc3F)nn12)c1ccco1	i	i	i	i	nt
CCOc1ccccc1NC(=O)c1cc2c(=O)oc3ccccc3c2s1	i	nt	nt	i	?
COC(=O)C1=C(N)Oc2cc(C)n(CC3CCCO3)c(=O)c2C1c1ccc(Cl)c(Cl)c1 (configuration not stated)	i	i	i	i	21µM
Cc1cccc(-n2c(-c3ccco3)nc3c(cnn3-c3ccccc3C)c2=O)c1	i	i	i	i	20.6µM
CCN(CC)C(=O)[C@H]1C[C@H](CC(=O)NCC23CC4CC(CC(C4)C2)C3)C(=O)N2CCc3c([nH]c4ccc(Cl)cc34)[C@]12C	i	?	?	i	23.1µM
CC(=O)Nc1ccc(OC2=NS(=O)(=O)c3ccccc32)cc1	i	nt	nt	nt	?
O=C(CN1C(=O)COc2ccc(S(=O)(=O)N3CCCCC3)cc21)NCCc1ccc(Cl)cc1	i	nt	nt	i	?
Clc1ccc(-c2cn3nc4c(nc3n2)CCCC4)cc1	?	nt	14µM	i	nt
CCOC(=O)C1=C(CS(=O)(=O)c2ccc(C)cc2)NC(=O)NC1c1ccc(C(C)C)cc1 (configuration not stated)	?	?	?	i	18µM
O=S(=O)(c1ccc2c(c1)OCCO2)N1CCN(S(=O)(=O)c2ccccc2Cl)CC1	i	nt	nt	nt	i
CCN(CCO)C(=O)c1cnn(-c2ncc3c(n2)-c2ccccc2CCC3)c1C1CC1	nt	i	nt	nt	nt
O=C(Nc1ccccc1Cl)N1CCN(c2ccc3nnc(-c4ccccc4)n3n2)CC1	i	i	?	i	?
COc1cccc(N=c2oc3ccccc3cc2-c2nc3ccccc3[nH]2)c1	i	i	i	i	?
CC(Cc1cccs1)NC(=S)Nc1ccc(Cl)cc1 (configuration not stated)	i	i	i	i	18µM
COc1ccccc1CNC(=O)Nc1nc(C(N)Cc2ccc(Cl)cc2)cs1 (configuration not stated)	nt	32µM	?	i	nt
CN1C(=O)c2ccccc2Sc2ccc(NC(=O)Nc3ccccc3F)cc21	i	nt	nt	i	20.6µM
O=C1C(Nc2ccccc2)=C/C(=N/S(=O)(=O)c2cccs2)c2ccccc21	15µM	nt	7.9µM	i	8.2µM
Cc1cc(=O)oc2cc(NC(=O)c3ccccc3Cl)ccc12	i	i	i	5µM	i
O=C1C(NS(=O)(=O)c2cccs2)=C(N2CCN(c3cccc(C(F)(F)F)c3)CC2)C(=O)c2ccccc21	?	i	i	i	21µM
Cc1cc(-c2ccnc(-n3ncc(C(=O)N(C)CC(O)c4ccccc4)c3C)n2)c(C)s1 (configuration not stated)	nt	i	nt	nt	nt
SMILES	A549 tox	ATXN viability	ATXN2 expr inh	Nrf2 activator	Nrf2 block
C/C(CC(=O)Nc1ccc(Cl)c(C(F)(F)F)c1)=N\NC(=O)c1ccccc1O	?	i	i	i	23.1µM
N#Cc1ccccc1NC(=O)CSc1ncn[nH]1	i	i	i	i	i
O=C(NC1CCCCC1)c1ccc(CSc2nc3ccncc3n2Cc2ccccc2)cc1	i	?	i	i	?
COc1ccc(C(CCNCc2ccc(N(C)C)cc2)C(C)C)cc1 (configuration not stated)	i	?	nt	i	?
CCCN1CCCc2cc(CN)ccc21	i[1.84 µM]	i	?	i	9.2µM
Cc1cc(NC(=O)c2cccc(S(=O)(=O)N3CCCCCC3)c2)n(-c2ccccn2)n1	?	i	i	i	nt
O=C(CSc1cccc2cccnc12)Nc1ccc(S(=O)(=O)N2CCOCC2)cc1	i	11µM	13µM	?	i
O=C(Nc1ccccc1N1CCOCC1)c1ccccc1NS(=O)(=O)c1ccc(F)c(F)c1	i	i	i	i	21µM
Cc1ccc(S(=O)(=O)/N=C2\C=C(NS(=O)(=O)c3ccccc3)C(=O)c3ccccc32)c(C)c1	i	i	i	i	i
Cc1ccc(-n2ncc3c(NCCc4ccccc4)ncnc32)cc1	i	i	i	i	nt

High-throughput results deposited in PubChem BioAssay by National Center for Advancing Translational Sciences (NCATS).
